CBX7 AlphaScr: inhibitors of human CBX7 binding to H3K27me3 peptide; AlphaScreen His6-CBX7 / biotin-H3K27me3 peptide binding; active compounds read low; normalised signal (fraction of DMSO) (test concentration not listed); O95931; 66,000 tested, 1.1% active; AID 1224903; in the data active = normalised signal below about 0.5
Target sequence (O95931 whole entry, looked up): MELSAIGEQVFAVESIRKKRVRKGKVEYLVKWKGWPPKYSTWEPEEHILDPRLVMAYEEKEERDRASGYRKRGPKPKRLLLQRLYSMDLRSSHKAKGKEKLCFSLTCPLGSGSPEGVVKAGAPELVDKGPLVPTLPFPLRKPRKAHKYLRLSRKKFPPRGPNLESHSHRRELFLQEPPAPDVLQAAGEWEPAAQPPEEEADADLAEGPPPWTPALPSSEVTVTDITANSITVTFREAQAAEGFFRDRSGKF
Of the large screens only hits and unclear results are named; the others gave an inactive call. This excerpt belongs to a sample that is enriched for hits.

Cc1ccc(Nc2c(-c3c[nH]c4ccccc34)nc3ccc(Br)cn23)cc1	CBX7 AlphaScr 0.49
O=C1CC(c2c(F)cccc2Cl)c2cc3c(cc2N1)OCO3 (stereo unspecified)	none
CCOC(=O)c1cnc2ccc(OC)cc2c1Nc1ccc(C)cc1	none
CCOc1ccc(-c2nc(CSCC(=O)NCCOC)c(C)o2)cc1	none
COc1ccc(CCNc2oc(COc3ccc(Cl)cc3)nc2C#N)cc1OC	none
CN(C)S(=O)(=O)c1ccc(C(=O)Nc2nnc(-c3cccs3)o2)cc1	CBX7 AlphaScr 0.216
COc1cccc(C2CC(c3ccccc3C)n3nnnc3N2)c1 (stereo unspecified)	none
CCC(CO)NCC(O)Cn1c(C)c(C)c2ccccc21 (stereo unspecified)	none
COc1cccc(C2=NOC(C(=O)NC3CCCC3)C2)c1 (stereo unspecified)	none
Cc1ccc(-c2nc3ccccn3c2Nc2ccc(F)cc2)cc1	none
CCc1cccc(NC(=O)c2cc3c(-c4ccc(OC)c(OC)c4)nn(C)c3s2)c1	none
NC(=O)c1c(NC(=O)CN2CCCCC2)sc2c1CCCC2	none
COc1ccccc1NCC(O)Cn1c2ccc(Br)cc2c2cc(Br)ccc21 (stereo unspecified)	none
Cc1ccc2[nH]c3c(c2c1)CCCC3NCCCO (stereo unspecified)	none
CCOC(=O)N1CCN(C(=O)C2CCN(C(=O)c3cc4sccc4n3CC)CC2)CC1	none
CC(C)(C)NCC(=O)Nc1c2c(nc3c1CCC3)CCCC2	none
CCCc1cc(C(=O)Nc2c(Cl)cccc2Cl)no1	none
Cc1ccc(C(C)C)cc1S(=O)(=O)NCCc1c(C)[nH]c2ccc(F)cc12	none
c1ccc(CNC2CCCc3c2[nH]c2ccc(-c4ccccc4)cc32)cc1 (stereo unspecified)	none
COc1ccc(OC)c(NC(=O)C2(S(=O)(=O)c3ccc(C)cc3)CC2)c1	none
CCOC(=O)c1cnc2ccc(C)cc2c1Nc1ccc(N(CC)CC)cc1	CBX7 AlphaScr 0.42
CCOC(=O)c1c(NC(=O)c2ccccc2C)sc2c1CCCCC2	none
CCCCN(C)S(=O)(=O)c1ccc(C(=O)Nc2ccccc2-c2nc3ccccc3o2)cc1	none
O=C(NCC1CCCO1)C1CCN(c2nc3ccccc3[nH]2)CC1 (stereo unspecified)	none
COc1ccc(N2CCC(CNS(=O)(=O)c3cccc(Cl)c3)C2)cc1 (stereo unspecified)	CBX7 AlphaScr 0.47
COc1ccc(CCNc2nc(-c3ccc(Cl)cc3)cs2)cc1OC	none
Clc1ccc(Nc2c(-c3ccccn3)nc3ccc(Cl)cn23)cc1	none
CN1CCCC(C(N)c2ccccc2)C1 (stereo unspecified)	none
CCCCN(C)S(=O)(=O)c1ccc(C(=O)Nc2nnc(C3CC3)o2)cc1	CBX7 AlphaScr 0.034
CCC(C)NC(=O)CNc1ccccc1-c1nc2ccccc2[nH]c1=O (stereo unspecified)	none
Cc1ccccc1Nc1c(-c2cccnc2)nc2cccc(C)n12	none
CC(=O)Nc1ccc(Nc2nc(-c3sc(C)nc3C)cs2)cc1	none
O=C1Nc2ccccc2Oc2cc([N+](=O)[O-])cc(Oc3cccc(Cl)c3Cl)c21	CBX7 AlphaScr 0.48
COc1ccc(OCC(=O)Nc2ccc3oc(-c4cccnc4)nc3c2)cc1	none
Cc1cccc(C(=O)NCCc2nc3ccccc3n2C(C)C)c1	none
CS(=O)(=O)CC[C@@H](C(=O)Nc1cc(F)ccc1F)N1Cc2ccccc2C1=O	none
COC(=O)c1c[nH]n2c(NCCc3ccccc3)c(-c3cccc(OC)c3)nc12	none
Oc1ccc(-c2nc(-c3ccccc3)c(-c3cccs3)[nH]2)cc1	CBX7 AlphaScr 0.467
OC(CNCC1(c2ccc3c(c2)OCCO3)CCCC1)COc1ccccc1 (stereo unspecified)	none
CCC(=O)N1CCc2cc(S(=O)(=O)NC(CC(C)C)C(=O)N(C)Cc3ccccc3)ccc21 (stereo unspecified)	none
Cc1ccccc1Nc1c(-c2ccccn2)nc2cccc(C)n12	CBX7 AlphaScr 0.24
Cc1ccccc1NC(=O)CSc1nc(-c2ccccc2)cn1-c1ccccc1C	none
CC(=O)Nc1ccc(Nc2nc(-c3c(C)nc4ncccn34)cs2)cc1	none
O=C(Nc1ccc(Oc2ccccc2)cc1)c1cc2c(s1)-c1ccccc1OC2	none
Cc1ccc(-c2noc(CN3CCC(C)CC3)n2)cc1	none
COc1ccc(NCC(O)Cn2c3ccccc3c3ccccc32)cc1 (stereo unspecified)	CBX7 AlphaScr 0.45
Cc1cccc(CCNC(=O)c2nnc(Cc3ccc(F)cc3)o2)c1	none
Cc1ccc2c3c([nH]c2c1)CCN(C)C3	none
CC(C)c1ccc(S(=O)(=O)Nc2ccc3oc4c(c3c2)CC(C(C)(C)C)CC4)cc1 (stereo unspecified)	none
CCc1nnc(NC(=O)c2ccc(S(=O)(=O)N3CCCCC3)cc2)o1	CBX7 AlphaScr 0.1
O=C(CN1C(=O)COc2ccc(S(=O)(=O)N3CCCCCC3)cc21)NCCCc1ccccc1	none
COc1ccccc1CNS(=O)(=O)c1ccc2[nH]cc(C(=O)O)c(=O)c2c1	none
CCCCCCC(=O)Nc1c2c(nc3c1CCC3)CCCC2	none
Cc1cccc(C)c1Nc1c(-c2ccccn2)nc2ccc(Cl)cn12	none
CCC1CCCCN1S(=O)(=O)c1ccc(NC(=O)c2oc3ccccc3c2C)cc1 (stereo unspecified)	none
Cc1ccc2c(c1)C(c1ccccc1)N(C(=O)c1cccc(Cl)c1)CC(=O)N2 (stereo unspecified)	none
Fc1ccc(C2CC(c3cccc(Br)c3)n3ncnc3N2)cc1 (stereo unspecified)	none
Cc1ccc(Nc2c(-c3ccccn3)nc3cccc(C)n23)cc1	CBX7 AlphaScr 0.00144
CCOC(=O)c1cnc2c(OC)cccc2c1Nc1ccc(CC)cc1	none
Cc1ccc2nc(-c3ccccn3)c(Nc3ccc4c(c3)OCCO4)n2c1	CBX7 AlphaScr 0.001
COc1cc(OC)cc(-c2nnc(NC(=O)c3ccc(S(=O)(=O)N4CCCCCC4)cc3)o2)c1	none
O=C(O)c1ccc2c(c1)C(=O)N(Cc1cccnc1)C2=O	none
Cc1cccc(NCC(O)Cn2c(C)c(C)c3ccccc32)c1 (stereo unspecified)	CBX7 AlphaScr 0.47
Cc1ccc(-c2nc(C(=O)O)c(C)o2)cc1	none
COc1ccc(-c2nnc(NC(=O)c3ccc(S(=O)(=O)N4CC(C)CC(C)C4)cc3)o2)c(OC)c1 (stereo unspecified)	none
COCc1nnc(NC(=O)c2ccc(S(=O)(=O)N(C)Cc3ccccc3)cc2)o1	none
CCc1nnc(NC(=O)c2ccc(S(=O)(=O)N3CCCCC3CC)cc2)o1 (stereo unspecified)	none
COc1ccc(N2CCC(CNC(=O)Nc3ccccc3)C2)cc1 (stereo unspecified)	none
Fc1ccc(Nc2c(-c3ccccn3)nc3ccc(Br)cn23)cc1	none
O=C(O)c1c[nH]c2ccc(S(=O)(=O)NCc3ccc4c(c3)OCO4)cc2c1=O	CBX7 AlphaScr 0.48
Ic1ccc(Nc2nc3nonc3nc2NCc2ccco2)cc1	none
CSCC[C@@H](C(=O)Nc1cccc(F)c1)N1Cc2ccccc2C1=O	CBX7 AlphaScr 0.49
CC1(C)CC(=O)N(CC(=O)NCCc2ccc(S(N)(=O)=O)cc2)c2ccccc2S1	none
CC1CCCC(NC(=O)c2cc(=O)[nH]c3ccc(S(=O)(=O)N4CCCC4)cc23)C1C (stereo unspecified)	none
Cc1ccc(-c2csc(Nc3ccccc3Cl)n2)cc1	none
CC1=Nc2cc(C(=O)NCc3ccccc3)ccc2Sc2ccc(Cl)cc21	none
Cc1ccc(-c2nc(C(=O)NCCCN3CC(C)CC(C)C3)c(C)o2)cc1 (stereo unspecified)	none
COc1ccc(-c2nnc(NC(=O)c3ccc(S(=O)(=O)N(C)C)cc3)o2)c(OC)c1	none

Bioassay records as filed in PubChem.
